Assay [1] has as its target T1, Dual specificity mitogen-activated protein kinase kinase 6 (Homo sapiens) (UniProt P52564).
T1 sequence (whole entry): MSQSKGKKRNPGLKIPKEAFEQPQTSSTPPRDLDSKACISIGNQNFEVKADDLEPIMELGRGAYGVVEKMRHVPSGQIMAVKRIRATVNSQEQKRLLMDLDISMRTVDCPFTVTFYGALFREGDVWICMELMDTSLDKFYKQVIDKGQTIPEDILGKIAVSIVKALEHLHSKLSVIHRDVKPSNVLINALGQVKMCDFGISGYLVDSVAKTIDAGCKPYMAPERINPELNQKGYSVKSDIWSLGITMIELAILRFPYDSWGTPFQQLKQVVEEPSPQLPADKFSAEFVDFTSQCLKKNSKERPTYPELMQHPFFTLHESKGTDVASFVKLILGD
The settings on record: at 1 µM.

In assay [2] the target is T1, Dual specificity mitogen-activated protein kinase kinase 6 (Homo sapiens). The settings on record: at 10 µM.
Assay [3] deals with Myosin light chain kinase, smooth muscle (Homo sapiens) (UniProt Q15746). The settings on record: at 1 µM.
Assay [4] has as its target Mitogen-activated protein kinase kinase kinase 9 (Homo sapiens) (UniProt P80192). As to conditions: at 1 µM.
Assay [5] has the same target. The settings on record: at 10 µM.
Assay [6] concerns the target Serine/threonine-protein kinase MRCK alpha (Homo sapiens) (UniProt Q5VT25). The settings on record: at 10 µM.
The target of assay [7] is Myosin light chain kinase, smooth muscle (Homo sapiens) (UniProt Q15746). The settings on record: at 10 µM.
The target of assay [8] is SRSF protein kinase 3 (Homo sapiens) (UniProt Q9UPE1). The settings on record: at 1 µM.
For assay [9], the target named is Serine/threonine-protein kinase MRCK beta (Homo sapiens) (UniProt Q9Y5S2). As to conditions: at 1 µM.
For assay [10], the target named is Ribosomal protein S6 kinase alpha-5 (Homo sapiens) (UniProt O75582). As to conditions: at 1 µM.
Assay [11] shares this target. The settings on record: at 10 µM.
The target of assay [12] is SRSF protein kinase 3 (Homo sapiens) (UniProt Q9UPE1). The settings on record: at 10 µM.
The target of assay [13] is T2, Serine/threonine-protein kinase 4 (Homo sapiens) (UniProt Q13043).
T2 sequence (whole entry): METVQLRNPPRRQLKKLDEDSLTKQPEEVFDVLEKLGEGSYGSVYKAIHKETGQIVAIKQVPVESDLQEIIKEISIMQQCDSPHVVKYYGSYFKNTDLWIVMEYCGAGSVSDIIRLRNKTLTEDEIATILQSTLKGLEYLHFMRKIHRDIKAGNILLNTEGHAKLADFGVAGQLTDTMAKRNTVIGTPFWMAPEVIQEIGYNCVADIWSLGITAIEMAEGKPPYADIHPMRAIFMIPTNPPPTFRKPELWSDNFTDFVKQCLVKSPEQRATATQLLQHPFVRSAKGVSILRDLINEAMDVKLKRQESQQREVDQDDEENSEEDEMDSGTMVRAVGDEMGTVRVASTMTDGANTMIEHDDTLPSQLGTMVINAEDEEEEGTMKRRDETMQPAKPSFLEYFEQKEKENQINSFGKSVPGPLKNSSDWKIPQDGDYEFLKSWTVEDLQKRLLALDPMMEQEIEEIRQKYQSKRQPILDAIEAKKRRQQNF
As to conditions: at 1 µM.

For assay [14], the target named is T2, Serine/threonine-protein kinase 4 (Homo sapiens). The settings on record: at 10 µM.
Assay [15] has as its target T3, Dual specificity mitogen-activated protein kinase kinase 7 (Homo sapiens) (UniProt O14733).
T3 sequence (whole entry): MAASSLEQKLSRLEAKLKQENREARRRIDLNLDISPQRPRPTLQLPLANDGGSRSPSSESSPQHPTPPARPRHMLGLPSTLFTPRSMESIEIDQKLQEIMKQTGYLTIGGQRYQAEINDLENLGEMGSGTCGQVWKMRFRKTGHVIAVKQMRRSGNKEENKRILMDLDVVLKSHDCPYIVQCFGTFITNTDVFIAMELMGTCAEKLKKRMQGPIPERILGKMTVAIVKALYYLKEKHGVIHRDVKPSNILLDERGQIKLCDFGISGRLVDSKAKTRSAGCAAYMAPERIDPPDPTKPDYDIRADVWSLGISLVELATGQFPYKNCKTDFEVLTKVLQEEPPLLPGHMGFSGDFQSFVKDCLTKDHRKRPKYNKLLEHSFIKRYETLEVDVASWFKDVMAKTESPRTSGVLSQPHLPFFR
As to conditions: at 1 µM.

The target of assay [16] is T3, Dual specificity mitogen-activated protein kinase kinase 7 (Homo sapiens). The settings on record: at 10 µM.
Assay [17] has as its target Serine/threonine-protein kinase MRCK beta (Homo sapiens) (UniProt Q9Y5S2). The settings on record: at 10 µM.
Assay [18] deals with Ribosomal protein S6 kinase alpha-4 (Homo sapiens) (UniProt O75676). As to conditions: at 10 µM.
For assay [19], the target named is Serine/threonine-protein kinase MRCK alpha (Homo sapiens) (UniProt Q5VT25). The settings on record: at 1 µM.
Assay [20] addresses Ribosomal protein S6 kinase alpha-4 (Homo sapiens) (UniProt O75676). As to conditions: at 1 µM.

Sequence of Serine/threonine-protein kinase MRCK beta (Homo sapiens) (Q9Y5S2 whole entry): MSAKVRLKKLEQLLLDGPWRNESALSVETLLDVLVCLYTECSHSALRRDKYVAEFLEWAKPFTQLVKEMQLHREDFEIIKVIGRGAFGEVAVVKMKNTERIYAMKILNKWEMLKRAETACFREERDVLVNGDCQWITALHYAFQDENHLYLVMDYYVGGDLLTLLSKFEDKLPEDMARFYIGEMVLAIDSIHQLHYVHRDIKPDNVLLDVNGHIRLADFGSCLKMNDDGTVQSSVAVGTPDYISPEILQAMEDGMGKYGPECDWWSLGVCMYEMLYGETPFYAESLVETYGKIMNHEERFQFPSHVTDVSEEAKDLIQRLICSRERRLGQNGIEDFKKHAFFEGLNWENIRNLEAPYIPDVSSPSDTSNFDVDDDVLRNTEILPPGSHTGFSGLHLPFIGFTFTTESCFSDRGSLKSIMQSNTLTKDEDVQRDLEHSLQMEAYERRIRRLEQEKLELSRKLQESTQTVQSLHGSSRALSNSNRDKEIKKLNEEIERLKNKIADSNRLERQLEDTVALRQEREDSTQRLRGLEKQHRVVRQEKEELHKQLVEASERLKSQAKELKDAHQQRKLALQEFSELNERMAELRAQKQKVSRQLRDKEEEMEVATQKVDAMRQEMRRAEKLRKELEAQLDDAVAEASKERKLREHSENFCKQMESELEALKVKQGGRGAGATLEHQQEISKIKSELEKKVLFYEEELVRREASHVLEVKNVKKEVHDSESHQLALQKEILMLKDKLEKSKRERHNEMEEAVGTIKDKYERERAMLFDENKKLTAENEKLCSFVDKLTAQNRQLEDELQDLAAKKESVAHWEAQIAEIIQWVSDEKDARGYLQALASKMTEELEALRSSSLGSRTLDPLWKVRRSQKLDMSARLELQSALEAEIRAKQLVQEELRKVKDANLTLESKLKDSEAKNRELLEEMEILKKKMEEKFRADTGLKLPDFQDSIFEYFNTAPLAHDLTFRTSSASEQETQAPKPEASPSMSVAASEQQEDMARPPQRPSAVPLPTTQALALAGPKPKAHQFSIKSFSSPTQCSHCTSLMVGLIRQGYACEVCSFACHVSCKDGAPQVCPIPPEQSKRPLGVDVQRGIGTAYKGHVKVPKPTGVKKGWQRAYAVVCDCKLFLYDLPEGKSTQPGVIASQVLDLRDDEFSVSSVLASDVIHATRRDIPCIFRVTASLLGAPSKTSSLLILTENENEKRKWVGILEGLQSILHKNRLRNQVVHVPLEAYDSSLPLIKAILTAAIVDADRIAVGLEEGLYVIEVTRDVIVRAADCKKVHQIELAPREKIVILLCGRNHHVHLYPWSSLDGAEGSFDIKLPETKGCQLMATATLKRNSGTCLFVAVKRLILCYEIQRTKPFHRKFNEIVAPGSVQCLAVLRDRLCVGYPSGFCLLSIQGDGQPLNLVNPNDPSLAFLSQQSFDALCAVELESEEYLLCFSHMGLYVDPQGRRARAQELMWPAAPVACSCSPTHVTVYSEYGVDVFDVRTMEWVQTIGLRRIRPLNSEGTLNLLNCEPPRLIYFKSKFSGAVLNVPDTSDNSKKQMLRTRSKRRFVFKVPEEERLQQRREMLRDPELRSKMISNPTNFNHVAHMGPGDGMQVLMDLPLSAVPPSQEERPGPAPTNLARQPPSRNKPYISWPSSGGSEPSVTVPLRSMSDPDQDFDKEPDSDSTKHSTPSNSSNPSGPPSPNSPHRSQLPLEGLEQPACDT
Sequence of Serine/threonine-protein kinase MRCK alpha (Homo sapiens) (Q5VT25 whole entry): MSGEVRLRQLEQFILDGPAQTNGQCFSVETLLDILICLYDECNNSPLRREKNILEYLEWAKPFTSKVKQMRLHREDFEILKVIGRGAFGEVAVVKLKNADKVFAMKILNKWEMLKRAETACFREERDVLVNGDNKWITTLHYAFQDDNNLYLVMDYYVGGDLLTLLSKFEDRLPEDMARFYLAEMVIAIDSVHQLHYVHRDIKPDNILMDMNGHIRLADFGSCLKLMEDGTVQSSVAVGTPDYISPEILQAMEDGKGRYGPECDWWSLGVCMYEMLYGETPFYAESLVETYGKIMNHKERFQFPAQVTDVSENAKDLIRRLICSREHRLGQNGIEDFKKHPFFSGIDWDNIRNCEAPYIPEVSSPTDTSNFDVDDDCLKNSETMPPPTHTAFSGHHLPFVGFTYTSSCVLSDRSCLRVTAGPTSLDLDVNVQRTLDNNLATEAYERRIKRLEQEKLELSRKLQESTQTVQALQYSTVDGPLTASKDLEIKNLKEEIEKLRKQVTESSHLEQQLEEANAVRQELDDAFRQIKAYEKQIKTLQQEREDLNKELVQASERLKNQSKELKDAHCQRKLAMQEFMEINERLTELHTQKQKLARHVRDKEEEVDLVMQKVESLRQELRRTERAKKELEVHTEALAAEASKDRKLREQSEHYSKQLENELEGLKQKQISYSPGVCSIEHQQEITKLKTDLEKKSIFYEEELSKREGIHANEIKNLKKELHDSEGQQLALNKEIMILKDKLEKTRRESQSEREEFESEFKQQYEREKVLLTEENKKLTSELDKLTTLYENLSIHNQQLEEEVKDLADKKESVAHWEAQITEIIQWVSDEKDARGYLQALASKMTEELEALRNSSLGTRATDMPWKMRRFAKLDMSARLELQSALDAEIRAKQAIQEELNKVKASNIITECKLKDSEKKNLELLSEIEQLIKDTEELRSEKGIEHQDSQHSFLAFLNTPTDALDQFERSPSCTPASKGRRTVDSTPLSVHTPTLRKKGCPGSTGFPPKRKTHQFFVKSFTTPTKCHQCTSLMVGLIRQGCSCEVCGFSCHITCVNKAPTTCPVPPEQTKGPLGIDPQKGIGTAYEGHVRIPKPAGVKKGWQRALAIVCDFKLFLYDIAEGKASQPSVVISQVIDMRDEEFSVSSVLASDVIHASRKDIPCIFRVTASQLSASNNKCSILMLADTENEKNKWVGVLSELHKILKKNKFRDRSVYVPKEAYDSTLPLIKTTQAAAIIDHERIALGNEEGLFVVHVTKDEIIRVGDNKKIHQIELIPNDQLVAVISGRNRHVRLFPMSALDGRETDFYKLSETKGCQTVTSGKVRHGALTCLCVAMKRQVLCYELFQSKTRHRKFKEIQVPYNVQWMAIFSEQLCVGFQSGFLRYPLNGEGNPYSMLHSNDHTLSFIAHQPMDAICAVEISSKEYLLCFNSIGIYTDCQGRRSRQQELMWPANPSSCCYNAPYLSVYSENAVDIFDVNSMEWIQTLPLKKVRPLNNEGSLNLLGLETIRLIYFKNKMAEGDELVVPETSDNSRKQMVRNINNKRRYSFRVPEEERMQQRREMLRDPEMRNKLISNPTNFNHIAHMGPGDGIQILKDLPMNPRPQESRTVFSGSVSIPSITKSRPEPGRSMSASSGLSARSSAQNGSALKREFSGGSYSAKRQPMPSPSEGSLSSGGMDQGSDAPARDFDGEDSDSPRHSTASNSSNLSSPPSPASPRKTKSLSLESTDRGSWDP
Sequence of Mitogen-activated protein kinase kinase kinase 9 (Homo sapiens) (P80192 whole entry, looked up): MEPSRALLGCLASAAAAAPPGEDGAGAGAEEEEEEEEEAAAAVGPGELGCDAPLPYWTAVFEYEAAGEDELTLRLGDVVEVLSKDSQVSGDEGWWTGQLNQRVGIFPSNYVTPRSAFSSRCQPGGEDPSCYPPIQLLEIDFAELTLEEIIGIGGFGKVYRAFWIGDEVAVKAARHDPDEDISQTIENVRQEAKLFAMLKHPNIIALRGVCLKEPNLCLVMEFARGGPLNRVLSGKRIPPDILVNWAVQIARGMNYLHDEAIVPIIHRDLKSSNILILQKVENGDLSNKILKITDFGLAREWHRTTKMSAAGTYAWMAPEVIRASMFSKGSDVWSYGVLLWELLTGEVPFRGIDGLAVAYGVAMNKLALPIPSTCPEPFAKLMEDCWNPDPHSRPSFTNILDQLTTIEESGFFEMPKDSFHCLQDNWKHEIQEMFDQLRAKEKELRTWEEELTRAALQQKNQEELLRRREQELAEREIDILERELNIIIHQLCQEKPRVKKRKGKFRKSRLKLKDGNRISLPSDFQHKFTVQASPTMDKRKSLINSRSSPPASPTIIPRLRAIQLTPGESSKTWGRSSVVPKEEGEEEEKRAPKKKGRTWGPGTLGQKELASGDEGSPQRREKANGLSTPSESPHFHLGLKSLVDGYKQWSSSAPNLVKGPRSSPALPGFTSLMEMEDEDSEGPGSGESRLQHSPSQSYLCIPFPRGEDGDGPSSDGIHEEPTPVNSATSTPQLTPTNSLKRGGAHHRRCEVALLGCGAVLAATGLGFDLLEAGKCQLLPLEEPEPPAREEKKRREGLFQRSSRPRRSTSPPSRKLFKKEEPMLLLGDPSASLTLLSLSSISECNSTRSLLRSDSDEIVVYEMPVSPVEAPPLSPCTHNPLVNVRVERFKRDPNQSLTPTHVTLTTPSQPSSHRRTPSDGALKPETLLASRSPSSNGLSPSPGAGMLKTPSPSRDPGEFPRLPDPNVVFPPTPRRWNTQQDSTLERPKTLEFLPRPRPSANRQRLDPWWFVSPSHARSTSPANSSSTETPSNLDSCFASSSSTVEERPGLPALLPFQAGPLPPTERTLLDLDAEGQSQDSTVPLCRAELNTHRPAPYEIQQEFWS
Sequence of SRSF protein kinase 3 (Homo sapiens) (Q9UPE1 whole entry): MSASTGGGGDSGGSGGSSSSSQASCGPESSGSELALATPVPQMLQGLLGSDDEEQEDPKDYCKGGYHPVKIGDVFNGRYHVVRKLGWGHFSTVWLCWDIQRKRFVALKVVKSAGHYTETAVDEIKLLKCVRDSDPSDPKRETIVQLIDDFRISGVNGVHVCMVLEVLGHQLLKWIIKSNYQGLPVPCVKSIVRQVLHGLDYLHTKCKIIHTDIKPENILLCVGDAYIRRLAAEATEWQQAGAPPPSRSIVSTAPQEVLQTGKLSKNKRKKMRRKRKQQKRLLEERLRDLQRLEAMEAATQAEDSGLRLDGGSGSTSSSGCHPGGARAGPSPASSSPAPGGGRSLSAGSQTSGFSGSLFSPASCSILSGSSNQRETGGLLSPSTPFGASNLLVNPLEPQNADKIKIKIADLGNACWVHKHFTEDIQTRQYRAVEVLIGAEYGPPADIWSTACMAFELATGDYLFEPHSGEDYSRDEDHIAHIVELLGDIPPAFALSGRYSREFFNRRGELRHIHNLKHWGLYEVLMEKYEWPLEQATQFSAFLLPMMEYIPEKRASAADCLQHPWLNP

Turning to `NC(=O)c1cccc(-c2cc(Nc3ccc(OC(F)(F)F)cc3)ncn2)c1`, the residual activity was 144% in [1]; 95% in assay [2]; 88% in assay [3]; 95% in assay [4]; 87% in assay [5]; 145% in assay [6].
`CN([C@@H](Cc1ccc(OS(=O)(=O)c2cccc3cnccc23)cc1)C(=O)N1CCN(c2ccccc2)CC1)S(=O)(=O)c1cccc2cnccc12`: the residual activity in assay [2] was determined as 124%; in assay [3], 100%; in assay [7], 72%; in [8], 100%.
`CCCCc1c(-c2ccc(OC)cc2)[nH]c2nccnc12`: the residual activity in assay [1] was determined as 128%; in [2], 80%; in assay [3], 104%; in [7], 83%; in [4], 16%; in [5], 19%. In addition, the residual activity in assay [6] was 88%; in [9], 103%; in [10] it was 111%; in assay [11], 117%; in assay [8] it was 102%; in assay [12], 87%. Moreover, the residual activity came to 71% in [13] and 40% in [14].
`COc1ccc(Cl)cc1NC(=O)Nc1cc(C)nc2ccccc12`: the residual activity came to 87% in assay [15]; 99% in assay [16]; 83% in assay [3]; 71% in assay [7]; 91% in assay [4]; 100% in [5]. Besides, the residual activity was 87% in assay [9]; 76% in assay [17]; 95% in [18]; 93% in [13]; 79% in [14].
On to `COc1cc2c(cc1OC)-c1n[nH]c(Nc3cccc(F)c3)c1C2`, for which the residual activity was found to be 109% in [15]; 131% in assay [16]; 73% in assay [3]; 60% in assay [7]; 116% in assay [19]; 129% in assay [6]. Also, the residual activity in [17] was found to be 100%; in assay [8], 114%; in [12] it was 66%; in assay [13], 83%; in assay [14] it was 73%.
With `O=S(=O)(c1cccc2cnccc12)N1CCCNCC1`, the residual activity is 81% in assay [2]; 85% in assay [15]; 84% in [5]; 41% in assay [11]; 58% in assay [20]; 21% in [18].
On to `O=S(=O)(NCCNC/C=C/c1ccc(Br)cc1)c1cccc2cnccc12`, for which the residual activity in assay [2] turned out to be 69%; in assay [7], 63%; in [5], 74%; in assay [17] it was 66%; in assay [10] it was 19%; in assay [11] it was 3%. Also, the residual activity in [20] was determined as 9%; in assay [18], 2%.
With `O=C1NC(=O)C(c2cn(CCCn3ccnc3)c3ccccc23)=C1Nc1ccccc1`, the residual activity is 102% in assay [15]; 121% in assay [16]; 53% in assay [3]; 23% in assay [7]; 16% in assay [4]; 5% in assay [5]. Further, the residual activity in [17] came to 41%; in assay [10] it was 39%; in assay [11], 6%; in assay [20], 22%; in assay [18], 4%; in [8], 100%. The figures for the residual activity in [12], in assay [13] and in assay [14] were 67%, 41% and 13%, respectively.
Consider `CCCCc1c(-c2ccc(O)cc2)[nH]c2nccnc12`, for which the residual activity in assay [1] was 87%; in [2], 73%; in assay [3], 100%; in assay [7], 83%; in [4], 16%; in [5], 15%. The residual activity came to 90% in assay [20], 85% in assay [18], 61% in assay [13] and 42% in [14].
As for `O=C1NC(=O)C(c2c[nH]c3ccccc23)=C1c1c[nH]c2ccccc12`, the residual activity stood at 126% in assay [15]; 117% in assay [16]; 61% in assay [3]; 15% in [7]; 43% in [4]; 8% in [5]. Moreover, the residual activity in assay [10] is 73%; in assay [11], 19%; in [20], 49%; in [18], 6%; in assay [12], 35%; in assay [13] it was 41%. In addition, the residual activity in [14] was 7%.
As to `CC(C)c1nn(-c2c(Cl)cccc2Cl)c2nc(Cc3ccc(OCCO)cc3)[nH]c(=O)c12`, the residual activity in assay [2] amounted to 90%; in assay [15], 84%; in assay [16] it was 77%; in [3], 105%; in [7] it was 99%; in assay [4], 86%. Further, the residual activity in assay [5] stood at 48%; in assay [19], 106%; in [6] it was 102%; in [9] it was 97%; in assay [17] it was 83%; in assay [10], 128%. For the same molecule, the residual activity in assay [11] turned out to be 91%; in assay [20], 94%; in assay [18] it was 84%; in assay [8] it was 87%; in [12], 76%; in assay [13], 80%. The residual activity in assay [14] is 68%.
On to `O=C(c1cc2cc(O)ccc2[nH]1)c1cc2cc(O)ccc2[nH]1`, for which the residual activity is 112% in assay [1]; 113% in [15]; 63% in assay [16]; 70% in assay [3]; 35% in [7]; 16% in assay [4]. Also, the residual activity was found to be 4% in assay [5]; 78% in assay [6]; 77% in assay [9]; 82% in [17]; 67% in [20]; 27% in [18]. The residual activity stood at 39% in [13] and 14% in assay [14].
For `O=C(Nc1ccc(Cl)cc1)c1ccccc1NCc1ccncc1`, the residual activity in [4] was determined as 99%; in assay [18], 101%.
As for `COc1cc2nccc(Oc3ccc(NC(=O)Nc4cc(C)on4)c(Cl)c3)c2cc1OC`, the residual activity in assay [1] turned out to be 49%; in assay [2] it was 21%; in assay [3], 66%; in assay [7], 61%; in [5], 61%; in [6], 102%. The residual activity in assay [10] was 107%; in assay [11], 80%; in [14], 56%.
Turning to `O=c1cc(N2CCOCC2)oc2c(-c3ccccc3)cccc12`, the residual activity in assay [1] is 72%; in assay [16] it was 76%; in assay [17], 65%.
Take `CC(C)N(CCC(=O)c1ccc2ccccc2c1)Cc1ccccc1`: the residual activity worked out at 38% in [16]; 81% in [3]; 83% in [7]; 86% in assay [4]; 82% in assay [9]; 77% in [17]. For the same molecule, the residual activity was determined as 126% in assay [10]; 123% in assay [11]; 85% in assay [12]; 87% in assay [13]; 84% in assay [14].
As for `CCOc1nc(NC(=O)Cc2cc(OC)ccc2OC)cc(N)c1C#N`, the residual activity in assay [2] turned out to be 62%; in assay [15], 11%; in assay [16], 4%; in assay [7], 78%; in [13], 80%.
Consider `Nc1nc(Nc2ccc(S(N)(=O)=O)cc2)nn1C(=O)c1c(F)cccc1F`, for which the residual activity stood at 104% in [15]; 78% in [3]; 22% in assay [7]; 16% in assay [4]; 1% in [5]; 75% in assay [8]. The residual activity in assay [12] amounted to 33%; in [13], 25%; in assay [14] it was 2%.
For `O=C1C(Cl)=C(N2C(=O)CCC2=O)C(=O)c2ccccc21`, the residual activity in [15] worked out at 67%; in [16], 78%; in assay [7], 75%; in assay [4], 96%; in assay [5], 91%; in assay [6], 94%. Moreover, the residual activity worked out at 100% in assay [9]; 97% in assay [17]; 101% in assay [10]; 123% in [11]; 96% in [20]; 91% in assay [18]. For the same molecule, the residual activity is 98% in [8], 98% in assay [12] and 76% in [13].
Turning to `Cc1cc(C)c(/C=C2\C(=O)Nc3ccccc32)[nH]1`, the residual activity in assay [1] is 60%; in assay [2], 76%; in assay [3], 32%; in [7], 39%; in assay [9], 99%; in assay [20], 61%. The residual activity stood at 39% in assay [18], 99% in [8], 51% in assay [13] and 20% in [14].
As for `Nc1nccc(-c2c(-c3ccc(F)cc3)ncn2C2CCNCC2)n1`, the residual activity was 80% in assay [1], 3% in [2], 82% in [7] and 48% in [5].

The values are drawn from ChEMBL document CHEMBL2218924, “A broad activity screen in support of a chemogenomic map for kinase signalling research and drug discovery” (Biochem J, 2013).
